D2 antagonist: D2 dopamine receptor (human) antagonism | inhibition, % at 10 µM | HEK293 TREx D2 cells, calcium flux, dopamine EC80 | P14416 | 340,000 tested, 2% active | AID 485344; in the data active = inhibition above about 30%; inactive = below that, where a call was filed; note: 0% is about no effect
Target sequence (P14416 whole entry, looked up): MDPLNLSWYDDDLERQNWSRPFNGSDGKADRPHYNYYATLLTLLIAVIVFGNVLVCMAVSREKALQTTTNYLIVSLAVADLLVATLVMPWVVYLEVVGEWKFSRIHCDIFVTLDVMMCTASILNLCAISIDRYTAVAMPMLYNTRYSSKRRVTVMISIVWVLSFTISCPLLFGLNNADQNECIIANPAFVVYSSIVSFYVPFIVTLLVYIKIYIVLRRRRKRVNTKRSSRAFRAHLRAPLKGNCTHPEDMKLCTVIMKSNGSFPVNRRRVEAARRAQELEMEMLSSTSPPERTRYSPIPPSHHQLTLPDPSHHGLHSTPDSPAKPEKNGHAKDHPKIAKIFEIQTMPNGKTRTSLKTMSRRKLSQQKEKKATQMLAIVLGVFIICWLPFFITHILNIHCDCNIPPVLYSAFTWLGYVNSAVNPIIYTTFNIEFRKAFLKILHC
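Tetracycline-induced HEK293 TREx cells expressing D2 receptor forced-coupled to calcium signalling, loaded with no-wash calcium dye. Compounds added and calcium flux read 180 s, then dopamine added at EC80 and read a further 180 s.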
D2 ag-1: activates the human D2 dopamine receptor; AID 624465; activation, % (concentration not given with the values); DiscoveRx PathHunter D2 beta-arrestin, luminescence, 90 min; 100% = 57 uM dopamine signal; 360,000 tested, 0.084% active; in the data active = activation above about 40%; inconclusive = between about 15% and that limit
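DiscoveRx PathHunter D2 beta-arrestin cells (2,100/well) attached overnight, then compound-stimulated 90 min at 37 C in HBSS/10 mM HEPES/0.1% Tween-20 buffer; beta-galactosidase complementation read by luminescence after 1 h at ambient temperature. Dopamine 57 uM final (EC100) as control.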
D2 PAM-1: positive allosteric modulators of human D2 dopamine receptor | AID 624464 | potentiation, % (test concentration not listed) | 360,000 tested, 0.23% active | DiscoveRx D2 beta-arrestin cells, luminescence, 90 min; 100% = 57 uM dopamine signal | P14416; in the data active = potentiation above about 50%; inconclusive = mostly about 30% to 49%
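PathHunter D2 cells, attached overnight at 37 deg C, received compound in DMSO plus dopamine at EC20 (50 nM final) for 90 min at 37 deg C. Beta-arrestin recruitment was read as luminescence after 1 h with detection reagent at ambient temperature.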
D2 ag-2: activates the human D2 dopamine receptor. HEK293 T-REx D2 cells, calcium flux agonist mode. activation, % at 2 µM. 340,000 tested, 0.53% active;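 active = activation over 3 SD above normal in the single-dose calcium agonist read, cut at about 30% in these data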; note: 0% is about no effect
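Tetracycline-induced HEK293 T-REx cells with force-coupled D2 receptor, plated overnight at 30 C, loaded with no-wash calcium dye. After a 10 s baseline, compound was pin-added and calcium flux read kinetically for 180 s; calcium rises flagged agonists.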
D2 PAM-2: positive allosteric modulators of human D2 dopamine receptor. P14416. HEK293 T-REx D2, calcium flux, EC20 dopamine potentiation. potentiation, % at 10 µM. 340,000 tested, 0.34% active;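 active = potentiation over 3 SD above the plate norm, cut at about 30% in these data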; note: 0% is about no effect
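Potentiation of an EC20 dopamine calcium response is measured in a force-coupled, tetracycline-inducible Hek293 Trex D2 line. Compound-only kinetic reads over 180 s flag agonists before dopamine addition.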
* hit, by the source's call; ? = inconclusive; . = no result shown. An excerpt weighted towards active compounds, which were near 2.4% of everything screened.

SMILES	D2 antagonist	D2 ag-1	D2 PAM-1	D2 ag-2	D2 PAM-2
O=C(Nc1ccccc1C(=O)NC1CC1)c1ccc([N+](=O)[O-])o1	-3.1	?	58.7*	0.3	15.6
O=C(NCCN1CCc2ccccc2C1)C1CCN(S(=O)(=O)N2CCCCC2)CC1	-3.7	1.6	-6.0	34.1*	-10.2
O=C1c2cc3ccccc3c(-c3ccccc3)c2C(=O)N1c1ccccn1	46.5*	-4.4	-21.2	6.3	1.5
CC(C)(C)C1COc2ccccc2N1C(=O)c1ccccc1Cl (configuration not stated)	-3.7	-11.7	-0.9	2.1	10.8
Cc1ccc(C)c(N2C(=O)N(Cc3cc(=O)n4ccccc4n3)c3ccccc3S2(=O)=O)c1	.	.	.	0.2	0.0
COc1ccc(NC(=O)Cn2c(=O)n(-c3ccc(Cl)cc3)c(=O)c3c(C)c(C(=O)N(C)C)sc32)cc1Cl	.	.	.	0.5	0.3
N#CCCCSc1ncccc1-c1nc2ccccc2[nH]1	-5.6	-0.1	1.0	0.3	4.4
Cc1oc(-c2cccc(Cl)c2)nc1CN1CCC(C(=O)NCCCN2CCN(c3cccc(Cl)c3)CC2)CC1	.	.	.	.	-21.5
Cc1ccn(CCNC(=O)C2CCC(=O)N(CCc3ccc(Cl)cc3)C2)n1 (configuration not stated)	2.3	-1.0	16.3	-0.5	34.6*
O=C(CBr)c1ccc([N+](=O)[O-])c(CS(=O)(=O)c2ccc(Cl)cc2)c1	6.4	53.9*	-36.9	5.2	-1.6
CC(C)N(c1ccccc1)c1ccc(NC(=O)COC(=O)CCN2C(=O)c3cccc([N+](=O)[O-])c3C2=O)cc1	-1.9	?	60.9*	-1.2	-8.7
O=S(=O)(Nc1ccccn1)c1ccc(Cl)c2ccccc12	30.6*	1.6	1.4	-0.9	-1.6
Cn1nnnc1SCCCNCc1cc(Br)ccc1OCc1ccccc1F	.	.	.	-1.0	-32.2
N/C(Cc1ccc([N+](=O)[O-])cc1)=N\OC(=O)C(c1ccccc1)c1ccccc1	12.3	12.3	89.4*	0.0	-5.5
COc1ccc(CNC(=O)CSCc2nc(-c3ccccc3C)oc2C)cc1	.	.	.	.	-2.7
CCN(CC)CCN1C(=O)C(=O)/C(=C(/O)c2ccc(C)cc2)C1c1ccncc1 (configuration not stated)	8.8	.	.	-2.0	-3.8
CC(=O)Nc1ccc(NC(=O)CSc2ncnn2-c2ccccc2)cc1	15.3	-2.5	4.6	0.3	31.0*
C=CCOc1ccccc1CN1CCC(Cc2ccccc2)CC1	30.7*	-3.0	-14.9	-0.5	-11.9
CCOC(=O)c1sc(NC(=O)CSc2nc(C)cc(C)n2)c(C#N)c1C	4.2	-1.5	-2.3	0.3	0.6
CCN1c2ccccc2-c2nc(SCC(=O)Nc3cccc(C)c3C)ncc2S1(=O)=O	.	.	.	-0.2	10.0
CC(=O)c1cc(-c2ccc(F)cc2)n(CCC(=O)Nc2nc3c(C)cccc3s2)c1C	.	.	.	-0.4	-7.0
CCN(CC)C(=O)N1CCN(Cc2ccc3c(c2)OCO3)CC1	-16.3	-1.6	-3.7	33.1*	-10.4
CC(C)CC(=O)Nc1nc2nc(-c3ccccc3)cc(=O)n2[nH]1	.	.	.	-1.1	-24.2
COc1ccc(NC(=O)C/C(C)=N/NC(=O)c2ccccn2)c(OC)c1	15.1	4.5	-5.3	-1.0	30.1*
C=CCn1c(Oc2cc(C)ccc2C)nc2c1c(=O)n(C)c(=O)n2C	30.0*	0.4	16.4	-0.6	14.8
SMILES	D2 antagonist	D2 ag-1	D2 PAM-1	D2 ag-2	D2 PAM-2
COc1cc(NC(=O)c2ccccc2OCc2ccccc2)cc(OC)c1OC	-3.6	-0.5	55.6*	-1.0	-7.2
O=C(c1cccc(COc2cccc3ccccc23)c1)N1CCCC1	-20.9	0.8	7.3	0.7	48.4*
CCOC(=O)C1=NN(C(=O)c2ccc(C)cc2)C(O)(c2ccc(Cl)cc2)C1 (configuration not stated)	22.0	-4.4	-14.1	30.5*	-3.3
CCc1ccc(S(=O)(=O)c2cn(Cc3ccccc3)c3cc(N4CCCC4)c(F)cc3c2=O)cc1	.	.	.	0.0	-6.3
CCOC(=O)N1CCC(N2CCCC(C(=O)c3cc(C)c(OC)c(C)c3)C2)CC1 (configuration not stated)	.	-2.2	-5.6	.	.
COc1ccc(CN2CCN(Cc3ccc4ccccc4c3)CC2)cc1OC	4.5	-5.2	-14.3	0.7	-16.0
COc1ccccc1-c1c(C)[nH]n2c(=O)c(Cc3ccccc3)c(C)nc12	53.7*	0.4	-17.4	-0.1	-22.4
CCOc1ccc(CCNc2ncnc3onc(C)c23)cc1OCC	.	.	.	.	-4.5
O=C(NNC(=O)c1ccc([N+](=O)[O-])cc1)c1ccc(NS(=O)(=O)c2cccs2)cc1	.	-5.9	-14.0	.	.
COc1ccc(NC(=O)c2oc3c(c2C)-c2nn(Cc4ccccc4Cl)cc2CC3)cc1OC	.	.	.	1.0	3.0
CS(=O)(=O)Oc1ccc2c(c1)O/C(=C\C=C\c1ccccc1)C2=O	37.5*	2.5	-2.8	3.4	-3.2
O=C(c1nc2ncccn2n1)N1CCN(c2ccc(F)cc2)CC1	10.5	-3.2	-11.4	0.6	30.6*
N/C(Cc1ccc([N+](=O)[O-])cc1)=N\OC(=O)c1ccccc1Br	2.8	41.1*	121.7*	0.5	-11.3
CCN(CC)S(=O)(=O)c1ccc(C(=O)NCCSc2c(-c3ccc(C)cc3)[nH]c3ccccc23)cc1	.	.	.	-0.2	-8.6
O=C(CSc1cn(CC(=O)N2CCCC2)c2ccccc12)Nc1cc(C(F)(F)F)ccc1Cl	.	.	.	0.2	1.2
Cc1cc(C)n(CC2CC(=O)N(c3cc(Cl)cc(Cl)c3)C2=O)n1 (configuration not stated)	30.5*	-0.2	7.9	0.4	-4.7
COC(=O)c1cc(NC(=O)c2cccc(Cl)c2)c(=O)oc1/C=C/Nc1cc(C)cc(C)c1	5.2	.	.	41.2*	8.9
CC(=O)NNC(=S)NCCc1ccccc1	48.7*	-7.3	-0.2	1.1	-2.4
Cc1cc(C)cc(Nc2cc(=O)n(C3CCCCC3)c(=O)[nH]2)c1	6.3	1.1	-1.3	1.3	3.3
C#CCn1c2ccccc2c2nc3ccccc3nc21	-12.7	1.1	-1.1	0.4	14.0
Cc1ccc(NC(=O)CN2C(=O)COc3ccc(S(=O)(=O)N4CCCCCC4)cc32)cc1Cl	.	.	.	-0.5	0.9
CC(C)(C)NC(=O)NC(=O)CN1CCc2ccccc21	0.1	-2.6	1.0	-0.8	6.2
N#CC1=C(N)Oc2cc(O)c(Cl)cc2C1c1cccnc1 (configuration not stated)	-3.2	4.3	-5.0	14.0	0.2
CN(CC(=O)Nc1ccc(F)c(F)c1F)C(=O)Cc1ccc2c(c1)OCCO2	35.1*	0.5	1.1	-0.1	-1.0
CCc1cccc(NC(=O)Cn2c(=O)n(Cc3ccccc3)c(=O)c3c(C)c(C(=O)N(C)C)sc32)c1	.	.	.	0.0	1.0
CCCC(C(=O)O)N1C(=O)/C(=C2\C(=O)N(C)c3ccccc32)SC1=S (configuration not stated)	0.8	12.7	61.2*	-1.3	-5.5
O=C1CN(S(=O)(=O)c2ccccc2)CC(=O)N1CCc1ccccc1	-15.0	-3.9	-8.9	0.6	13.7
COc1ccc(NC(=O)C2CCCN(c3cc(C)nc4ncnn34)C2)cc1 (configuration not stated)	30.1*	2.1	3.2	0.3	-11.0
